# Measured values taken from PubChem BioAssay AID1671189 (National Center for Advancing Translational Sciences (NCATS), 2021).
# Out of some 1,100 compounds screened, about 70 (6%) were called active. About 22% were inconclusive and are not listed. The entries come from a sample that favours actives as a whole. A number with no mark means an inactive call. Calls follow the shape of the dose curve; as a rule, active = well fitted curve in the direction sought with a large enough effect; inconclusive = small, poorly fitted or top-dose-only effect, or another doubt; inactive = no such curve, though single readings can be large or run the other way.
# Biological target: Polyunsaturated fatty acid lipoxygenase ALOX12 (Homo sapiens) (UniProt P18054)
# Sequence (P18054 whole entry, looked up): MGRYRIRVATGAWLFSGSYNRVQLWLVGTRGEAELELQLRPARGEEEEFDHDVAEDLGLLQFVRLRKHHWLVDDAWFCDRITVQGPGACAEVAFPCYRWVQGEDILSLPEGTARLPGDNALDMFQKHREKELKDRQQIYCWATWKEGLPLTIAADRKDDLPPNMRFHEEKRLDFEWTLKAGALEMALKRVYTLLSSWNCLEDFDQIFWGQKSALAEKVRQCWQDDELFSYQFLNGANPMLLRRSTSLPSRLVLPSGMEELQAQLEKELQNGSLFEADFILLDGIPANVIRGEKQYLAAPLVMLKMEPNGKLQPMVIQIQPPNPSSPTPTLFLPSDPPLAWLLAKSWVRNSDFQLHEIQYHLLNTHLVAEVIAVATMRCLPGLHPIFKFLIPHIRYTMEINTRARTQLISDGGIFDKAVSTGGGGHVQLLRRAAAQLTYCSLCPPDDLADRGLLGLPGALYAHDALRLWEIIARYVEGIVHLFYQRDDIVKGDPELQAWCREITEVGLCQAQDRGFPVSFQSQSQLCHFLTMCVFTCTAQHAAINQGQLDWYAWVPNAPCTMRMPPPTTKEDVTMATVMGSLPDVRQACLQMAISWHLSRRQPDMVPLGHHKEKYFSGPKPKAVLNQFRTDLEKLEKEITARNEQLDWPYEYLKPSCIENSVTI
# Test: Confirmatory qHTS assay for inhibitors of human arachidonate 12S-lipoxygenase (ALOX12): Round 2
# Conditions: purified human 12-LOX, xylenol orange absorbance; series mostly up to 125 µM; activity change, negative = inhibition: at the top concentration
# Excerpt: Assay Provider: Theodore R. Holman Ph.D. University of California, Santa Cruz, California Human lipoxygenase 12hLO is a member of the closely related lipoxygenase family of enzymes which catalyze the site-specific oxidation of arachidonic acid to various hormone precursor molecules and as such is a candidate for drug development in a variety of disease areas, such as cancer and inflammation. Inhibition of 12hLO activity was screened by utilizing arachidonic acid as a substrate. The extent of hydroperoxide product formation was measured by a secondary chromogenic reaction in which xylenol orange (XO, Sigma-Aldrich, cat. number 39,818-7) reacts with the ferric ions produced from the reaction between the hydroperoxide and ferrous ions. The Fe (III)-XO complex is characterized with red-shifted absorbance at 560 nm. A purified preparation of human 12hLO was supplied by Dr. Holman laboratory, University of California, Santa Cruz.
# PROTOCOL TABLE SEQUENCE No. (e.g., 1, 2, 3, etc.); […] (e.g., Cells, Incubation, Reagent, etc.); VALUE; DESCRIPTION 1; Enzyme; 3 uL; 150 nM 12hLO enzyme solution dispensed in 1536-well Greiner black, clear bottom plates. 2; Compound; 23 nL; compounds and controls were added. 3; Incubate; 15 min; room temperature. 4; Substrate; 1 uL; 40 uM arachidonic acid (final concentration). 5; Incubate; 30 min; room temperature. 6; Reagent; 4 uL; Fe-XO solution was added to each well. 7; Incubation; 30 min; room temperature 8; Detector; absorbance; Read 1 at 405 nm absorbance using ViewLux (PerkinElmer) CCD imager. 9; Detector; absorbance; Read 2 at 573 nm absorbance using ViewLux (PerkinElmer) CCD imager. NOTES (numbers refer to sequence above) 1; 150 nM 12hLO (final concentration) in buffer solution (25 mM Hepes, 0.01% Triton X-100, pH 7.0) was dispensed in columns 1, 2, 5-48. Column 1 is neutral (100% activity). Buffer only was dispensed in columns 3 and 4 as no enzyme negative controls. The plates were covered with metal lids with gas-exchange holes. 2; Compounds were pin transferred via a Kalypsys Pin Tool (Wako USA) in column 5 - 48. Control compound was transferred in column 2, titration of nordihydroguaiaretic acid (NDGA, Sigma-Aldrich, N5023) with top concentration of 20 mM in DMSO then 1:3 dilution in duplicate. Dilution factor of 23 nL into 4 uL final assay volume. 3; Covered assay plates were incubated for 15 min at room temperature. 4; Substrate was added to start the reaction; 40 uM arachidonic acid (Sigma-Aldrich, St. Louis, MO) was dispensed throughout the plate. 6; Chromogenic detection reagent solution (divalent iron/xylenol orange, Fe-XO) was added to each well: 200 uM xylenol orange, 300 uM ferrous ammonium sulfate prepared freshly in 50 mM sulfuric acid. 8, 9; Two absorbance readouts were obtained at 405 nm and at 573 nm using a ViewLux high-throughput CCD plate imager (PerkinElmer). The 573 to 405 (Read 2 / Read 1) absorbance ratio was used to compute reaction progress.
# % is scaled to controls: 0 for no effect and ±100 for the full control effect; potency is read from the fitted curve at half-maximal effect.
SMILES,Potency,"activity change, negative = inhibition"
C#C[C@H]1CN2CC[C@H]1C[C@@H]2COC(=O)NCCC,17.8 µM (active),–
Cc1o[nH]c(=O)c1C[C@H](N)C(=O)O,–,5.45%
N[C@@]1(C(=O)O)CC[C@H](C(=O)O)C1,–,-0.148%
O=C(O)C1CN(Cc2ncc[nH]2)CCN(C(=O)Cc2cccs2)C1 (stereo not given),–,5.5% [at 64.5 µM]
CSc1ccc(-c2ccc(=O)n3c2[C@@H]2C[C@@H](CN(S(C)(=O)=O)C2)C3)cc1,–,-26.5% [at 64.5 µM]
O=C(O)C1=NOC2CN(Cc3cccc(Br)n3)CC12 (stereo not given),–,-4.21%
O=C(Cc1ccc(Cl)cc1)N1Cc2ccccc2CC2(CCCN2CC2CCNC2)C1 (stereo not given),–,-22.4%
O=C(Nc1ccc2n(c1=O)C[C@H]1C[C@@H]2CN(Cc2ccc(F)cc2)C1)c1cccs1,–,-9.31% [at 64.5 µM]
CSc1ccc(-c2ccc(=O)n3c2[C@@H]2C[C@@H](CN(S(=O)(=O)c4cccs4)C2)C3)cc1,15.8 µM (active),–
CCN1C[C@]2(COC(=O)c3ccccc3N3C(=O)CC(C)C3=O)CC[C@H](OC)[C@@]34C5C[C@@H]6[C@@H](OC)C[C@@](O)(C5[C@H]6OC)[C@](O)([C@@H](OC)C23)[C@@H]14 (stereo not given in full),–,3.67%
COc1ccccc1NC(=O)Nc1ccc2n(c1=O)C[C@H]1C[C@@H]2CN(C2CCOCC2)C1,14.1 µM (active),–
CSc1ccc(CN2CCN(C(=O)COc3ccc(C)cc3)CC2)cc1,–,-25.5%
CCCS(=O)(=O)N1C[C@@H]2C[C@H](C1)c1c(-c3ccc(Cl)cc3)ccc(=O)n1C2,–,-24.3% [at 64.5 µM]
CCOc1ccc(CN(CCc2ccc3c(c2)OCO3)Cc2ccc(C)cc2)cc1,–,-11.3%
c1cc2nc(C3CCNCC3)[nH]c2cn1,–,-16.3% [at 233 µM]
